From PubChem BioAssay
ALOX12 inh = blocks human arachidonate 12S-lipoxygenase. purified 12hLO, xylenol orange hydroperoxide absorbance. Potency, µM (series often up to 108 µM), for inactives: top-dose activity change, negative = inhibition, most hits filed as inhibitors. 580,000 compounds, 1.1% hits; also: potency is read from the fitted curve at half-maximal effect
Target sequence (P18054 whole entry, looked up): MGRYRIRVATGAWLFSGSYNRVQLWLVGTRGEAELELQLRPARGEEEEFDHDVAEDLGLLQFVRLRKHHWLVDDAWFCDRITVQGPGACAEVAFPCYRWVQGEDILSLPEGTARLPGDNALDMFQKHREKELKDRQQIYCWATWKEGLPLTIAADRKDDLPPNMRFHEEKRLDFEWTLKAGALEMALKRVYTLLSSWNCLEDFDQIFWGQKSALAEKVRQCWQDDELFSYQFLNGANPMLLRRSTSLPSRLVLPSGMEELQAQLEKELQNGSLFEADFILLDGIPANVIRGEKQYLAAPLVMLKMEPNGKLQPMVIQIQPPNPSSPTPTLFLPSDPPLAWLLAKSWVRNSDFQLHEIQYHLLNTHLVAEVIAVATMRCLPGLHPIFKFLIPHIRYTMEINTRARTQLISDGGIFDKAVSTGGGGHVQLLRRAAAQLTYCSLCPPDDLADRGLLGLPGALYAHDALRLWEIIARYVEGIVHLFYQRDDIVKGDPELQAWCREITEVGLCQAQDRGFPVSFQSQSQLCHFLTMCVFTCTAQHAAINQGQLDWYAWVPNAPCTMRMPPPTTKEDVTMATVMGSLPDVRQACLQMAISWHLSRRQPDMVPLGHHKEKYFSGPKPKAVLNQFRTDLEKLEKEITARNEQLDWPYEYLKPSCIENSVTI
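Hydroperoxide product was detected by ferrous iron/xylenol orange as the 573 to 405 nm absorbance ratio. Arachidonic acid at 40 uM (final) was turned over for 30 min at room temperature by 150 nM human 12hLO, pH 7.0 Hepes buffer, after 15 min compound preincubation.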
DT40 TDP1 CPT = growth inhibition of DT40 Tdp1-/-;hTDP1 cells with camptothecin (screen for TDP1 inhibitors); chicken DT40 Tdp1-/-;hTDP1 cells + 20 nM CPT, ATP luminescence, 48 h; Potency, µM (top dose mostly 46.2 µM), inactives show top-dose activity change, negative = growth inhibition, hits mostly inhibitors; 420,000 compounds, 12% hits; AID 686979; also: potency is read from the fitted curve at half-maximal effect; nearly all actives have a fitted effect of over 55% in size
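Cell growth measured by CellTiter-Glo luminescence after a minimum 48 h, 37 C compound exposure with 20 nM CPT in Tdp1-knockout DT40 cells stably expressing hTDP1, seeded 400/well; qHTS titration format.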
HT1080-NT tox = kills 2HG-producing HT-1080-NT fibrosarcoma cells | 360,000 compounds, 1.6% hits | HT-1080-NT fibrosarcoma viability, CellTiter-Glo ATP luminescence, 48 h | AID 686970 | Potency, µM (series often up to 46.1 µM), for the others: at the highest dose activity, negative = less viability, usual class: cytotoxic;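 also: NT is the 2HG producing partner of a matched IDH1 knockdown line; potency is read from the fitted curve at half-maximal effect; 0% = DMSO-treated cells and -100% = media-only wells without cells; nearly all actives have a fitted effect of over 55% in size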
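Fibrosarcoma NT cells, 750 per well in 5% FBS RPMI, were exposed to compound for 48 hours. Viability: CellTiter-Glo luminescence.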
HT1080 IDH1KD tx = kills HT-1080 cells with IDH1 knockdown. AID 686971. Potency, µM (titrated, usually from 46.1 µM), for inactives: at the top dose activity, negative = toxicity, usual class: cytotoxic. 360,000 compounds, 2% hits. HT-1080 IDH1 knockdown viability, ATP luminescence, 48 h;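 also: potency is read from the fitted curve at half-maximal effect; 0% = DMSO wells and -100% = cell-free medium wells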
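Knockdown cells (IDH1KD HT-1080) received compounds 2 h after plating at 750 cells/well and were kept 48 h at 37 °C in 5% FBS RPMI. A CellTiter-Glo luminescence read gave % activity for curve fitting.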
IL-1B inflam inh = blocks inflammasome-driven IL-1 beta release | 360,000 compounds, 4.7% hits | THP-1 LPS/ATP IL-1B secretion, AlphaLISA, 16 h; active compounds read low | activity change, % at 57.5 µM; in the data active = activity change below about -50%; inconclusive = mostly about -30% to -49%
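Secreted IL-1B measured by AlphaLISA bead assay after 16 h compound exposure of THP-1 cells; compounds (final up to 57.5 uM) added 1 h before LPS (250 ng/mL) and ATP (1.25 mM) stimulation; lower signal means less secretion.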
TDP1 cell noCPT = qHTS for Inhibitors of human tyrosyl-DNA phosphodiesterase 1 (TDP1): qHTS in cells in absence of CPT | DT40 Tdp1-/- hTDP1 cells, no CPT, ATP luminescence, 48 h | Potency, µM (highest dose often 46.2 µM), for the others: at the top dose activity change, negative = growth inhibition, actives largely listed as inhibitors | 420,000 compounds, 15% hits | AID 686978, 2013; also: potency is read from the fitted curve at half-maximal effect; nearly all actives have a fitted effect of over 55% in size
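Growth of hTDP1-complemented DT40 Tdp1-knockout cells is measured by ATP luminescence after at least 48 hr compound exposure at 37 °C, with DMSO substituting for the 20 nM CPT used in the parallel screen.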
Numbers without * were called inactive; ? = inconclusive; . = not tested or not shown; [ ] = dose if it differs, or a comment. The full list was thinned out, with hits kept by preference. Unless noted, calls follow the shape of the dose curve; as a rule, active = well fitted curve in the direction sought with a large enough effect; inconclusive = small, poorly fitted or top-dose-only effect, or another doubt; inactive = no such curve, though single readings can be large; an effect the other way counts as inactive or inconclusive. Unless noted, % is scaled to controls: 0 for no effect and ±100 for the full control effect.

SMILES | ALOX12 inh | DT40 TDP1 CPT | HT1080-NT tox | HT1080 IDH1KD tx | IL-1B inflam inh | TDP1 cell noCPT
Clc1cccc(-c2csc(NC3CC3)n2)c1 | -26% | . | . | . | . | .
O=C(CSc1nc2ccccc2[nH]1)Nc1nc(-c2ccc(Br)cc2)cs1 | -3% | 23µM* | -26% | ? | -14 | 16µM*
COc1ccc(-n2ncc(C(=O)Nc3cccc(C(F)(F)F)c3)c2C2CCN(C(=O)OC(C)(C)C)CC2)cc1 | 0% | ? | . | . | . | ?
COc1ccc(C(=O)N[C@@H]2CN(c3ncccn3)C[C@H]2CN(C)C)cc1OC | 62% | . | . | . | . | .
CCOc1ccccc1NC(=O)COC(=O)c1cc2c(C)nn(-c3ccc(F)cc3)c2s1 | 61% | . | . | . | . | .
CCCNC(=S)NCCN1CCCCC1 | 0.63µM* | -6% | 23% | 26% | 7 | -9%
CCOc1ccc(-c2nc(CSCC(=O)N3CCC(N4CCCCC4)CC3)c(C)o2)cc1 | -52% | . | . | . | . | .
CCN1C(=O)CCN(C2CCCC2)c2nc(Nc3ccc(C(=O)NC4CCN(C)CC4)cc3OC)ncc21 | ? | 5.2µM* | ? | 21µM* | 52 | 7.3µM*
CCOC(=O)C1CCN(C(c2ccccn2)c2c(C)[nH]c3ccccc23)CC1 (stereo not drawn) | ? | 16µM* | ? | ? | -110* | 16µM*
CN(Cc1ccccc1)c1ncnc2sccc12 | 15% | ? | -27% | ? | -3 | 12µM*
COc1nc2ccccc2nc1N1CCC(C(=O)Nc2cccc(C)c2)CC1 | 6% | . | . | . | . | .
COc1ccc(N2CCN(C(=O)CCCN3C(=O)c4cccc5cccc(c45)C3=O)CC2)cc1 | -41% | ? | 6% | -29% | -15 | 16µM*
COc1ccc(/C=C/c2onc(C)c2S(=O)(=O)N2CCC(C(=O)N3CCC(C)CC3)CC2)cc1 | -28% | 16µM* | -26% | -25% | ? | 16µM*
CC(=O)NN1C(=O)/C(=C2/Sc3ccccc3N2C)SC1=S | 0% | -25% | 5% | 12% | 19 | -6%
CNc1oc(-c2cc(S(=O)(=O)N(C)C)c(C)o2)nc1C#N | 1% | . | . | . | . | .
C=CCNc1ncnc2c1ncn2[C@H]1CN(Cc2ccc(-c3ccccc3)cc2)C[C@@H](CO)O1 | -10% | 16µM* | ? | ? | -12 | 23µM*
CCN1CCN(c2ccc(NC(=O)CCc3c(C)nc4c(-c5ccc(F)cc5)c(C)nn4c3C)cc2)CC1 | ? | 10µM* | -6% | -27% | ? | 5.8µM*
O=C(COc1ccccc1[N+](=O)[O-])Nc1cccc(S(=O)(=O)N2CCCC2)c1 | -17% | 23µM* | 8% | 8% | -1 | 21µM*
O=C(C(Cl)Cl)N1c2ccccc2OCC1c1ccccc1 (stereo not drawn) | 0% | 18µM* | -10% | -19% | -9 | 15µM*
CSc1nc2sc3c(c2c(=O)n1C)CCCC3 | -11% | -24% | -2% | 20% | 25 | ?
Cc1ccc2nc(-c3ccccc3)cc(C(=O)N3CCN(CC(=O)NC4CC4)CC3)c2c1 | 2% | . | . | . | . | .
COc1ccc(-c2cc3nc(C)cc(N4CC(C)CC(C)C4)n3n2)cc1 (stereo not drawn) | -2% | ? | 16% | -2%[9.24 µM] | -12 | 18µM*
Cc1cc(C)nc(NNC2=CC(=[N+]3CCCCC3)CC(C)(C)C2)n1 | -8% | -25% | 12% | 26% | 1 | 15µM*
Cc1ccc(Oc2ncccc2NC(=O)CC2(CC(=O)O)CCCC2)c2c1CCC2 | 0% | 3% | -14% | 1% | . | -25%
COc1cc(N2C(=O)C=CC2=O)ccc1N1C(=O)C=CC1=O | -23% | 0.73µM* | ? | 9.2µM* | -99* | 0.92µM*
SMILES | ALOX12 inh | DT40 TDP1 CPT | HT1080-NT tox | HT1080 IDH1KD tx | IL-1B inflam inh | TDP1 cell noCPT
COC(=O)C1CCN(C(=O)c2cc(-c3ccccc3)nc3ccccc23)CC1 | -1% | . | . | . | . | .
CCOc1cc(-c2noc(-c3ccncc3)n2)cc(Br)c1OC | -22% | ? | ? | ? | 19 | 16µM*
CCOC(=O)c1cc2c(ccn2C)n1CC(=O)Nc1ccc(F)cc1 | 4% | 23µM* | 1% | 3% | -25 | -21%
COC(=O)c1ccc(CSc2nc3c([nH]c4ccccc43)c(=O)n2-c2ccc(Cl)cc2)o1 | -31% | ? | . | . | . | ?
COc1ccc(C(CNC(=O)c2cc3ccccc3o2)N2CCCC2)cc1 (stereo not drawn) | -18% | ? | 0% | -3% | -2 | ?
Cc1cc(-c2csc(NC(=O)c3ccc(S(=O)(=O)N(C)C)cc3)n2)c(C)n1-c1ccccc1 | -21% | ? | 0% | -2% | 7 | 18µM*
O=C(O)c1cccc(NCc2ccc(Cl)cc2Cl)c1 | -5% | . | . | . | . | .
COCCNC(=S)N/N=C(\C)c1ccc(OC(F)F)cc1 | ? | 16µM* | 2% | 0% | -11 | 3%
O=C(CBr)N1CCc2ccccc2C(c2ccccc2)C1 (stereo not drawn) | 0% | 2.6µM* | 26µM* | 21µM* | 15 | 2.6µM*
C/C(=N\NC(=O)c1c(Br)c(C)nn1C)c1cccc(NC(=O)c2ccccc2C)c1 | 12% | ? | 24% | 16% | -8 | ?
COc1ccc(S(=O)(=O)Nc2c(C(=O)O)[nH]c3ccc(OC)cc23)cc1 | ? | 6% | 6% | 6% | 71 | 19%
O=c1[nH]c(=O)n(C2OC(CO)C(O)C2O)cc1F (stereo not drawn) | . | 0.15µM* | 10µM* | 0.92µM* | -13 | 0.037µM*
Cc1ccc(S(=O)(=O)NCc2ccc(C(=O)N3CCN(c4ccccc4)CC3)cc2)cc1 | -13% | ? | -12% | ? | -23 | ?
Cc1ccc(-n2c(O)c(C=Nc3cc(C)on3)c3ccccc3c2=O)c(C)c1 | -3% | 1.6µM* | -13% | -11% | -15 | 4.6µM*
Cc1c(C(=O)N(C)Cc2ccc(F)cc2)sc(=O)n1Cc1ccccc1C#N | -13% | 23µM* | 6% | -13% | 1 | 16µM*
CCNc1ncc2nc(-c3ccc(OC)cc3)c(=O)n(C)c2n1 | ? | ? | . | . | . | -6%
CCn1nc(C(=O)Nc2nc(-c3ccc4c(c3)OCCO4)cs2)c2ccccc2c1=O | 1% | . | . | . | . | .
CC(=O)c1ccc(N2CCN(C(=O)C3CCN(S(=O)(=O)c4cn(C)cn4)CC3)CC2)cc1 | -16% | -12% | . | . | . | -9%
CCOC(=O)c1c(C)nn(-c2ccc(NC(=O)c3cccs3)cc2)c1C | -1% | 23µM* | ? | ? | -96* | 16µM*
COC(=O)c1scc(-c2ccccc2)c1S(=O)(=O)Nc1cccc(C)c1C | -24% | ? | . | . | . | 26µM*
